From PubChem BioAssay AID588342 (National Center for Advancing Translational Sciences (NCATS), 2011) come the findings set out here.

Structures are written as SMILES. Among all 360,000 compounds or so, about 25,000 (6.9%) were called active. Not shown: some 9% with an inconclusive outcome. The entries come from a sample that favours actives as a whole. Entries that show only a call come without a potency. A number with no mark means an inactive call. Calls come from the whole dose curve; as a rule, active = well fitted inhibition curve with a large enough effect; inconclusive = small, poorly fitted or top-dose-only effect; inactive = flat fitted curve, though single readings scatter.

Chain of Luciferin 4-monooxygenase (Photinus pyralis) (P08659 whole entry, looked up): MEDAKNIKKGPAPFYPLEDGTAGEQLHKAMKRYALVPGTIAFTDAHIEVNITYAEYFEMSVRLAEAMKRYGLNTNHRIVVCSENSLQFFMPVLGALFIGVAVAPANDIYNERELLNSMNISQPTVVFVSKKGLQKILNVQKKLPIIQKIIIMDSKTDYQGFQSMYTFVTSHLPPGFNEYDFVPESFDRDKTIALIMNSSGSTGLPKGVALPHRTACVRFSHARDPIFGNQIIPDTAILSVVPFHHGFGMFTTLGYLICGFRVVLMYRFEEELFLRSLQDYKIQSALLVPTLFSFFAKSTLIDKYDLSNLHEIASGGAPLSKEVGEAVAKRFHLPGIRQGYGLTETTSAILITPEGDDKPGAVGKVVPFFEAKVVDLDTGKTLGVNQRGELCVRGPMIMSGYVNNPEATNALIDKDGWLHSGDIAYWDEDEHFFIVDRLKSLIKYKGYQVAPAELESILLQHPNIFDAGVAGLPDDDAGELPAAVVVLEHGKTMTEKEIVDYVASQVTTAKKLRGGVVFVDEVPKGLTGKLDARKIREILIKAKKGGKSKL

The assay concerns the target Luciferin 4-monooxygenase (Photinus pyralis) (UniProt P08659). Nature of the assay: qHTS profiling assay for firefly luciferase inhibitor/activator using purifed enzyme and Km concentrations of substrates (counterscreen for miR-21 project). Note: nearly all actives have a fitted effect of over 55% in size. To be noted: purified FLuc, luminescence inhibition; series mostly up to 57.5 µM. From the text:
MLPCN Grant: 1 R21 NS059478-01 (miR-21 grant) Assay Provider: NCGC NCGC Assay Overview: Firefly (Photinus pyralis) luciferase is one of the most commonly used transcriptional reporters for a number of reasons. It is considered one of the more dynamically responsive reporters -that is, responsive to changes in reporter transcription - as it requires no post-translational modifications and is enzymatically active directly after protein synthesis (Wood, 1998). Additionally, the half-life of the luciferase protein is short relative to other reporter-gene products (Wood, 1995). Whereas reporters with long half-lives potentially allow for increased signal due to accumulation of reporter-gene product, once accumulated in the cell, dynamic changes in reporter-gene expression may be difficult to detect(Fan and Wood, 2007; Almond et al., 2004). It has been shown that wild-type P. pyralis luciferase has a half-life of approximately […] hours in mammalian cells (Thompson et al., 1991). Firefly luciferase reporter-gene assays are also generally considered one of the most sensitive assay types (Wood, 1995; Wood, 1998). Although light produced in a bioluminescence reaction is of lower intensity than that produced during fluorescence emission, this is offset by little to no background light inherent to luminescent assays. Thus the luciferase reporter can be expressed at much lower levels than fluorescent proteins while still providing robust signal. # However, it was initially observed, in 1991, by Thompson et al., that compounds that resemble the substrates of firefly luciferase (FLuc) can act as competitive inhibitors of the enzyme, and that these compounds, upon interaction with luciferase in the cell, can actually stabilize the protein and increase its half-life. Accumulated intracellular FLuc protein can be measured as an increase in luminescence signal, upon addition of detection reagents (which contain high concentrations of FLuc substrates) commonly used in high-throughput screening. In cell-based reporter gene assays that use FLuc as the reporter gene to quantitate the potential influence of a given compound against the target biology, this apparent increase in luminescence can mistakenly be interpreted as identification of a compound that is active against the target of interest. This is the case for the miR-21 FLuc reporter gene assay used to identify inhibitors of the miR-21 pathway (PubChem AID 2289) - compounds of interest will inhibit miR-21 biogenesis/expression or activity, and are identified by causing an increase in luminescence, due to increased FLuc translation. However, FLuc inhibitory compounds that stabilize the FLuc protein will give an identical read-out, making it difficult to distinguish compounds that are active against the target from those active against FLuc. Previous profiling work to determine the prevalence of compounds that affect FLuc enzymatic activity (PubChem AID 411) identified that ~3% of the MLSMR library (then at ~72K) inhibited FLuc. […] Since the MLSMR had grown to ~350K compounds, and since it was expected that a significant percentage of compounds found active in the miR-21 FLuc assay would be FLuc inhibitors, the library was screened for activity against FLuc using a biochemical assay of purified FLuc and KM concentrations of FLuc substrates (D-luciferin and ATP).
NCGC Assay Protocol Summary: Reagents: 50mM Tris acetate, pH 7.5; 10mM Mg acetate; 10uM D-luciferin (Sigma #L9504); 10uM ATP; 0.01% Tween-20; 0.05% BSA; 10nM P. pyralis luciferase (Sigma #L9506) Control compounds used were two known firefly luciferase inhibitors (compounds (2) and (5) in Auld et al., 2010), and DMSO. […]
A general note: Quantitative high-throughput screening tests each substance at several concentrations.
Consider `Cc1ccc(C(C)C)c(OCC(=O)N2CCN(CC(=O)N3CCOCC3)CC2)c1`, for which the Potency entry was “inactive”. On the same count and under the same terms, next, `C=CCN(CC=C)C(=O)Nc1ccc(OCC)cc1`: “inactive”; `CCC(=NCCc1ccccc1)c1c(O)n(C2CCCCC2)c(=O)[nH]c1=O`: “inactive”; `Cc1nc2ccc(N3CCN(C)CC3)cc2nc1C`: 19 µM (active). Same read-out and setting: next, `COC(=O)C1=C(c2ccc(F)cc2OCc2ccccc2)C[C@@H]2CC[C@H]1N2C(=O)NCc1ccc(Cl)cc1`: “inactive”; `CCc1cccc2c(C#N)cn(CC(=O)N3CCOCC3)c12`: “inactive”.

In the case of `Cc1ccc(-n2c(/C=C/c3cccc(C(F)(F)F)c3)nc3ccccc3c2=O)cc1`, the Potency result was “inactive”.

Consider `CC(=O)Oc1ccccc1C(=O)Nc1ncc([N+](=O)[O-])s1`, for which the Potency was 6.75 µM (active).

`CC(C)(C)c1ccc(OC(=O)N2CCCCC2)cc1`: the Potency was 10.7 µM (active). Same read-out and setting: next, `COc1cccc(N2C(=O)NC(=O)/C(=C\c3cn(C)c4ccccc34)C2=O)c1`: “inactive”; `CN(C)C(=O)Oc1ccc(OCc2cccc[n+]2C)cc1`: “inactive”. On the same count and under the same terms, under `Cc1ccc(Cn2nnnc2CN2CCC(n3nnc4ccccc43)CC2)cc1` stands “inactive”; under `COc1ccc(C(=O)C2CN(C)CC2C(=O)c2ccc(OC)cc2)cc1` (stereo not given), “inactive”. As for `CN(C)C(=O)Oc1ccc2c(c1)O/C(=C\c1ccccc1)C2=O`, the Potency was 9.53 µM (active). The same measure, in the same setting: next, `CCCCCn1c(=O)c(C(=O)NCc2ccccn2)c(O)c2ccccc21`: “inactive”. On to `CC/C(=N\NC(=O)c1ccccc1O)c1c(O)n(Cc2ccccc2)c(=O)[nH]c1=O`, for which the Potency was 9.53 µM (active).

With `CN1CCN(C(=O)COc2ccc(C(C)(C)C)cc2Br)CC1`, the Potency entry was “inactive”. For the compound `O=C1NC(=O)N(CCc2ccc(F)cc2)C(=O)/C1=C/C=C/c1ccccc1`, the Potency result is “inactive”. The same measure, in the same setting: next, `COC(=O)C1=C(c2ccc(F)cc2F)C[C@@H]2CC[C@H]1N2C(=O)NC1CC1`: “inactive”. For `Cc1ccc(-c2nc3ccccc3c(=O)n2-c2ccc(Br)cn2)cc1`, the Potency entry is “inactive”. On the same count and under the same terms, under `COC(=O)C1=C(c2ccc(F)cc2OCc2ccccc2)C[C@@H]2CC[C@H]1N2C(=O)NCc1ccc(OC)c(OC)c1` stands “inactive”. Same read-out and setting: under `Cc1nn(-c2ccccc2)c(C)c1NC(=O)COC(=O)Cc1ccccc1` stands “inactive”; under `COC(=O)C1=C(c2ccc(F)cc2OCc2ccccc2)C[C@@H]2CC[C@H]1N2C(=O)NCc1ccc2[nH]ccc2c1`, “inactive”; under `COc1cc(-n2c(=S)[nH]c3ccc(C)cc3c2=O)c(Cl)cc1Cl`, “inactive”.

As for `CN1CCN(c2cc(N3CCNCC3)ccc2[N+](=O)[O-])CC1`, the Potency result was “inactive”.

As for `Fc1ccc(C2N3CCCN23)cc1` (stereo not given), the Potency result is “inactive”.

Regarding `CCC(=NCc1ccco1)c1c(O)n(Cc2ccccc2)c(=O)[nH]c1=O`, the Potency result was “inactive”. Same read-out and setting: next, `Cc1cccc(N2C(=O)NC(=O)/C(=C\c3cnn(-c4ccccc4)c3)C2=O)c1`: 15.1 µM (active); `COC(=O)C1=C(c2ccc(Cl)c(C(F)(F)F)c2)C[C@@H]2CC[C@H]1N2C(=O)NC(C)C`: “inactive”; `Cc1cc(C(=O)OCC(=O)Nc2c(F)cccc2F)c(C)n1C1CC1`: “inactive”. Still for that read-out and setting: under `Cc1ccc(NN=C2C(=O)OC(C)(C)OC2=O)c(C)c1` stands 9.53 µM (active); under `O=C(Nc1cccc(OC(=O)N2CCCCC2)c1)N1CCOCC1`, “inactive”. Same read-out and setting: under `COC(=O)C1=C(c2ccc(Cl)c(C(F)(F)F)c2)C[C@@H]2CC[C@H]1N2C(=O)NC1CC1` stands “inactive”. On to `Cc1ccnc(-n2c(C)cc(/C=C3\C(=O)NC(=S)N(C)C3=O)c2C)c1`, for which the Potency is 7.57 µM (active). On the same count and under the same terms, under `O=C(O)COc1ccccc1/C=C1\C(=O)NC(=O)N(CCC2=CCCCC2)C1=O` stands “inactive”. Still for that read-out and setting: next, `CCOC(=O)C1=C(C)OC(N)=C(C(=O)OC)C12C(=O)Nc1ccc(Br)cc12` (stereo not given): “inactive”; `CC1(C)Cc2c(C#N)c(N3CCNCC3)nc(-c3ccco3)c2CS1`: “inactive”; `O=C(OCC(=O)c1cccs1)C1=COCCO1`: 23.9 µM (active). On the same count and under the same terms, under `CCC12CCN(CCc3ccccc3)CC1Oc1c(O)cccc12` (stereo not given) stands “inactive”. With `CCN(CC)P(=O)(Oc1cccc(C)c1)N(CC)CC`, the Potency entry is “inactive”.

Regarding `COC(=O)C1=C(c2cccc(OCc3ccccc3)c2)C[C@@H]2CC[C@H]1N2C(=O)NNCc1ccccc1`, the Potency entry was “inactive”.

With `CCOC(=O)c1c(-c2ccccc2)oc2ccc(OC(=O)N(C)C)cc12`, the activity change, negative = inhibition was 1.44% [at 2.3 µM]. With `COC(=O)C1=C(c2ccc3ccccc3c2)C[C@@H]2CC[C@H]1N2C(=O)NCCO`, the Potency entry was “inactive”. Still for that read-out and setting: under `Cc1cc(/C=C2/C(=O)NC(=O)N(Cc3ccco3)C2=O)c(C)n1-c1ccc(C(=O)O)cc1` stands “inactive”; under `COCCNC(=O)CN1C2CCC1CC(O)(c1cccnc1)C2` (stereo not given), “inactive”; under `COc1ccc(Br)cc1CNCCc1cccc(Cl)c1`, “inactive”. In the case of `c1ccc2sc(C3CCCNC3)nc2c1` (stereo not given), the Potency entry was “inactive”. Still for that read-out and setting: next, `c1cc2c(cc1CCNC1CCCCCC1)OCO2`: “inactive”; `O=C1C2(Cl)C3(Cl)C4(Cl)C(Cl)(Cl)C5(Cl)C3(Cl)C1(Cl)C5(Cl)C24Cl` (stereo not given): “inactive”; `CC(=O)Cc1ccc(OC(C)C)cc1`: “inactive”.
